According to PubChem BioAssay (EPA / NIEHS):
Results filed as inconclusive are left out. Active and inactive are the calls of the source. The calls were made as follows: active = hit-call score of the fitted dose curve at least 0.9, where 1 is the maximum; inconclusive = response in the unintended direction; inactive = score below 0.9.

Tested on: not listed separately
Experiment: TOX21_p53_BLA_p3_viability: Viability Assessment in the Tox21 HCT-116 p53 Agonism Beta-lactamase Assay, Phase 3 (AID 2283593);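 also: cells exposed to compound for 16 h before reading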
Method in brief: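 Cellular ATP was quantified by CellTiter-Glo luminescence, read after 30 min at room temperature. Beforehand, HCT116 cells (4000/well) received compound 5 h post-seeding, 217-fold diluted from DMSO, then incubated 16 h at 37C.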

SMILES | outcome
CCC(C=O)CC | inactive
CCOCCC(=O)OCC | inactive
c1ccc2cnncc2c1 | inactive
CCCCc1ncc(/C=C(\Cc2cccs2)C(=O)O)n1Cc1ccc(C(=O)O)cc1 | inactive
CCOC(=O)Nc1ccc2c(c1)N(C(=O)CN(C)C)c1ccccc1CC2 | inactive
CCCCCCCC/C=C\CCCCCCCC(=O)OCCCC | inactive
CCCCS(=O)(=O)N[C@@H](Cc1ccc(OCCCCC2CCNCC2)cc1)C(=O)O | inactive
CCOC(=O)C(C)(C)C | inactive
Cc1cccc(C)c1N(CCCc1cccnc1)C(=O)C(C)N (stereo not drawn) | inactive
Cc1ccc(NC(N)=O)cc1 | inactive
ONc1ccccc1 | inactive
OC1CCCc2ccccc21 (stereo not drawn) | inactive
COc1ccc(C2CNC(=O)C2)cc1OC1CCCC1 (stereo not drawn) | inactive
CS(=O)(=O)CCNCc1ccc(-c2ccc3ncnc(Nc4ccc(OCc5cccc(F)c5)c(Cl)c4)c3c2)o1 | inactive
C/C=C(/CC[C@@H](C)[C@H]1CC[C@H]2C3=CC[C@H]4[C@H](C)[C@@H](O)CC[C@]4(C)[C@H]3CC[C@]12C)C(C)C | inactive
O=C1N=C2SCCN2C(=O)C1Cc1ccc(Cl)cc1 (stereo not drawn) | inactive
CCCCOCCOC(=O)CCCCCCCCC(=O)OCCOCCCC | inactive
CCCCC(CC)COC(=O)CC#N (stereo not drawn) | inactive
CNC(=O)c1ccccc1 | inactive
CCC(=O)c1cccc(Cl)c1 | inactive
Cn1c(N)nc2nc[nH]c2c1=O | inactive
Nc1ncnc2c1ncn2CCOCP(=O)(O)O | inactive

Biological target: Cellular tumor antigen p53 (Homo sapiens) (UniProt P04637)
Experiment: TOX21_p53_BLA_p3_ratio: Tox21 HCT-116 p53 Agonism Beta-lactamase Assay, Ratio, Phase 3 (AID 2283596)
Method in brief: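 Cells were seeded at 4000/well, rested 5 h at 37C, then dosed with DMSO compound solutions (217-fold dilution) for 16 h. CCF4-AM substrate was loaded for 2 h at room temperature, and the 460/530 nm emission ratio was fitted for gain of signal versus DMSO.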

Sequence of Cellular tumor antigen p53 (Homo sapiens) (P04637 whole entry, looked up): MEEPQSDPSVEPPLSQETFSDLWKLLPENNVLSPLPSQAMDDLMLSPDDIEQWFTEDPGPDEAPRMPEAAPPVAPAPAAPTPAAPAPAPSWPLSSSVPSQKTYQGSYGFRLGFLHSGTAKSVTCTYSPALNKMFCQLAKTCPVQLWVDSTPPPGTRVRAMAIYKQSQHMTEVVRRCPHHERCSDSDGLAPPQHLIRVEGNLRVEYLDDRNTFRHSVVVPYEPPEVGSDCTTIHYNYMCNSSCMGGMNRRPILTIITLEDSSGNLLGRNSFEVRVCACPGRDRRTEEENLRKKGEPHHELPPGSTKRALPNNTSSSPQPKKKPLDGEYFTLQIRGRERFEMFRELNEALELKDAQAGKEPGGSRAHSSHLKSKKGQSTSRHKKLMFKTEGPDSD

SMILES | outcome
CN1CCN2c3ncccc3Cc3ccccc3C2C1 (stereo not drawn) | inactive
CN1CCN(C2=Nc3ccccc3Sc3ccc(Cl)cc32)CC1 | inactive
CCCSSC(CCO)=C(C)N(C=O)Cc1cnc(C)nc1N | inactive
CCN1CCCC(OC(=O)C(c2ccccc2)c2ccccc2)C1 (stereo not drawn) | inactive
CN(C)CCCSc1ccccc1NC(=O)/C=C/c1ccccc1 | inactive
CC(C)CCCC(=O)O | inactive
CN(C)CCCOc1nn(Cc2ccccc2)c2ccccc12 | inactive
CC(C)(C)C(=O)OCOP(=O)(COCCn1cnc2c(N)ncnc21)OCOC(=O)C(C)(C)C | inactive
N#CSc1ccc(N)c([N+](=O)[O-])c1 | inactive
Cc1ncsc1CCO | inactive
CO/N=C(\C(=O)N[C@@H]1C(=O)N2C(C(=O)O)=C(CSc3nc(C)c(CC(=O)O)s3)CS[C@H]12)c1csc(N)n1 | inactive
CCN(CC)CCNC(=O)c1cc(S(C)(=O)=O)ccc1OC | inactive
CCN(CC)CCOc1ccccc1C(=O)CCc1ccccc1 | inactive
O=C1C(CCS(=O)c2ccccc2)C(=O)N(c2ccccc2)N1c1ccccc1 (stereo not drawn) | inactive
CC(CCc1ccc(O)cc1)NCC(O)c1ccc(O)cc1 (stereo not drawn) | inactive
CN(C)CCN1C(=O)c2ccccc2N(C)c2ccccc21 | inactive
CN(C)CCCN1c2ccccc2Sc2ccccc21 | inactive

Tested on: not listed separately
Experiment: TOX21_p53_BLA_p4_viability: Viability Assessment in the Tox21 HCT-116 p53 Agonism Beta-lactamase Assay, Phase 4 (AID 2283597);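 also: hits lower the luminescence signal meaning cytotoxicity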
Method in brief: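 Cytotoxicity as reduced cellular ATP (CellTiter-Glo luminescence, 30 min room temperature), measured in the same wells following the CCF4 FRET p53 reading. Human HCT-116 cells received compounds in DMSO (217-fold dilution) for 16 h.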

SMILES | outcome
CCCSSC(CCO)=C(C)N(C=O)Cc1cnc(C)nc1N | inactive
CN(C)CCCSc1ccccc1NC(=O)/C=C/c1ccccc1 | inactive
CC(C)CCCC(=O)O | inactive
CN(C)CCCOc1nn(Cc2ccccc2)c2ccccc12 | inactive
CC(C)(C)C(=O)OCOP(=O)(COCCn1cnc2c(N)ncnc21)OCOC(=O)C(C)(C)C | inactive
N#CSc1ccc(N)c([N+](=O)[O-])c1 | inactive
Cc1ncsc1CCO | inactive
CO/N=C(\C(=O)N[C@@H]1C(=O)N2C(C(=O)O)=C(CSc3nc(C)c(CC(=O)O)s3)CS[C@H]12)c1csc(N)n1 | inactive
CCN(CC)CCNC(=O)c1cc(S(C)(=O)=O)ccc1OC | inactive
CCN(CC)CCOc1ccccc1C(=O)CCc1ccccc1 | inactive

Biological target: Cellular tumor antigen p53 (Homo sapiens) (UniProt P04637)
Experiment: TOX21_p53_BLA_p5_ratio: Tox21 HCT-116 p53 Agonism Beta-lactamase Assay, Ratio, Phase 5 (AID 2283599)
Method in brief: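 Beta-lactamase reporter ratio (blue 460 nm over green 530 nm, 405 nm excitation) after 2 h CCF4-AM loading, in HCT-116 cells exposed 16 h at 37 C to compounds pinned at 217-fold dilution. Increases relative to DMSO baseline scored.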

SMILES | outcome
CCC(C=O)CC | inactive
c1ccc2cnncc2c1 | inactive
CCCCc1ncc(/C=C(\Cc2cccs2)C(=O)O)n1Cc1ccc(C(=O)O)cc1 | inactive
CCCCS(=O)(=O)N[C@@H](Cc1ccc(OCCCCC2CCNCC2)cc1)C(=O)O | inactive
CCOC(=O)C(C)(C)C | inactive
Cc1cccc(C)c1N(CCCc1cccnc1)C(=O)C(C)N (stereo not drawn) | inactive
Cc1ccc(NC(N)=O)cc1 | inactive
N#CSc1ccc(N)c([N+](=O)[O-])c1 | inactive
CS(=O)(=O)CCNCc1ccc(-c2ccc3ncnc(Nc4ccc(OCc5cccc(F)c5)c(Cl)c4)c3c2)o1 | inactive
Cc1ncsc1CCO | inactive
CO/N=C(\C(=O)N[C@@H]1C(=O)N2C(C(=O)O)=C(CSc3nc(C)c(CC(=O)O)s3)CS[C@H]12)c1csc(N)n1 | inactive
CCN(CC)CCNC(=O)c1cc(S(C)(=O)=O)ccc1OC | inactive

Tested on: not listed separately
Experiment: TOX21_p53_BLA_p5_viability: Viability Assessment in the Tox21 HCT-116 p53 Agonism Beta-lactamase Assay, Phase 5 (AID 2283600)
Method in brief: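 Viability came from CellTiter-Glo ATP luminescence, read after 30 min at room temperature. Before this, HCT-116 p53-bla cells (4000/well) had 16 hours of compound exposure at 37C, with DMSO stocks diluted 217-fold on transfer.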

SMILES | outcome
CCOC(=O)Nc1ccc2c(c1)N(C(=O)CN(C)C)c1ccccc1CC2 | inactive
CCCCCCCC/C=C\CCCCCCCC(=O)OCCCC | inactive
OC1CCCc2ccccc21 (stereo not drawn) | inactive
C/C=C(/CC[C@@H](C)[C@H]1CC[C@H]2C3=CC[C@H]4[C@H](C)[C@@H](O)CC[C@]4(C)[C@H]3CC[C@]12C)C(C)C | inactive
Cc1ncsc1CCO | inactive
O=C1N=C2SCCN2C(=O)C1Cc1ccc(Cl)cc1 (stereo not drawn) | inactive
CCCCOCCOC(=O)CCCCCCCCC(=O)OCCOCCCC | inactive
CO/N=C(\C(=O)N[C@@H]1C(=O)N2C(C(=O)O)=C(CSc3nc(C)c(CC(=O)O)s3)CS[C@H]12)c1csc(N)n1 | inactive
CCN(CC)CCNC(=O)c1cc(S(C)(=O)=O)ccc1OC | inactive
CCC(=O)c1cccc(Cl)c1 | inactive
Cn1c(N)nc2nc[nH]c2c1=O | inactive
Nc1ncnc2c1ncn2CCOCP(=O)(O)O | inactive
